From PubChem BioAssay (NCATS)
A number with no mark means an inactive call. Results filed as inconclusive are left out. A call without a number means that no potency is given here. Activity calls are given as the source filed them. Unless noted, calls come from the whole dose curve; as a rule, active = well fitted curve in the direction sought with a large enough effect; inconclusive = small, poorly fitted or top-dose-only effect, or another doubt; inactive = no such curve, though single readings can be large; an effect the other way counts as inactive or inconclusive.

Experiments:
[1] = molecular target: Lysosomal acid glucosylceramidase (Homo sapiens) (UniProt P04062); test: Glucocerebrosidase-p2 (AID 348; in the data active = potency below about 10 µM; note: potency is the fitted concentration of half-maximal effect); settings: purified GBA, blue fluorogenic substrate, 40 min
Outline: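 Normal human glucocerebrosidase (0.2 nM) with blue fluorogenic substrate (80 uM final) in citrate/phosphate pH 5.9 with 10mM sodium taurocholate, 0.01% tween-20; 40 min RT, NaOH/glycine stop; fluorescence Ex 365/Em 440; AC50 from a titration from 0.6 nM upwards.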

[2] = AP1 Signaling Pathway (AID 357; active = well fitted curve in either direction with a large enough effect, not every such curve was filed as active;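 note: ME-180 reporter cells stimulated with EGF at its EC50 level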); settings: ME-180 AP-1-bla reporter, EGF-induced, beta-lactamase ratio, 5 h; at 7.69 µM (top of the series) unless noted
Outline: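 Titration-series screen for positive or negative modulators of EC50 EGF-induced signaling in ME-180 cells carrying an AP-1-driven beta-lactamase reporter. After 5 hours at 37 degrees Celsius, CCF4 460nm/530nm emission ratio gave %Activity; AC50 values derived.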

[3] = molecular target: Cytochrome P450 1A2 (Homo sapiens) (UniProt P05177); test: p450-cyp1a2 (AID 410; calls by dose curve; note: potency is the fitted concentration of half-maximal effect); settings: recombinant CYP1A2, luciferin-ME demethylation, luminescence; series mostly up to 57 µM
Outline: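 20nM CYP1A2, 100uM Luciferin-ME (=Km), 100mM KPO4; cpd 10 min RT; +NADPH regen, 60 min RT; stop/detect 20 min; luminescence. Normalized to furafylline 57 uM = full inhibition.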

[4] = NFAT Signaling Pathway (AID 444; active = well fitted curve in either direction with a large enough effect, not every such curve was filed as active;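 note: carbachol stimulus at about its EC50 of 1 µM final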); settings: Jurkat NFAT-bla M1, carbachol, beta-lactamase ratio, 5 h; at 7.69 µM (top of the series) unless noted
Outline: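 Jurkat cells carrying an NFAT-driven β-lactamase reporter and co-transfected muscarinic M1 receptor were treated with compound plus carbachol (1 uM final, an EC50 level) for 5 h at 37 °C. CCF4 loading followed for 1 h at RT; 460/530 nm ratio gave %activity.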

[5] = Stat Signaling Pathway (AID 446; active = well fitted curve in either direction with a large enough effect, not every such curve was filed as active;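 note: ME-180 cervical cancer cells given 40 pM IL-6 alongside compound; SIE-controlled beta-lactamase reporter measured as 460/530 nm FRET emission ratio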); settings: ME-180 (cervical carcinoma) SIE beta-lactamase reporter, IL-6 stimulated, 5 h; at 7.69 µM (top of the series) unless noted
Outline: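 Compound effects on IL-6-induced STAT reporter activity were measured in ME-180 cells. After overnight culture, cells were co-treated with 40 pM IL-6 for 5 hrs before beta-lactamase substrate loading at room temperature.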

[6] = molecular target: Glucocorticoid receptor (Homo sapiens) (UniProt P04150); test: GR-GFP Redistribution (AID 450;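 active = compounds whose dose series gives a full or clear partial fitted curve of increased nuclear translocation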; note: potency is the fitted concentration of half-maximal effect); settings: U2OS GR-GFP nuclear translocation, laser cytometry, 2 h
[7] = molecular target: Glucocorticoid receptor (Homo sapiens) (UniProt P04150); test: GR-EFC Redistribution (AID 451; calls by dose curve; note: potency is the fitted concentration of half-maximal effect); settings: CHO-K1 GR-EFC translocation, beta-gal luminescence, 2 h
Outline: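 CHO-K1 cells stably expressing nuclear-localized β-gal enzyme acceptor and GR fused C-terminally to the enzyme donor fragment; ligand-driven nuclear translocation restores β-gal by complementation. Compounds titrated up to 46 uM final, 2 h at 37 °C; luminescence read.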

[8] = molecular target: Mitogen-activated protein kinase 10 (Mus musculus) (UniProt Q61831); test: JNK3 AlphaScreen Assay (AID 530; active = well fitted curve in either direction with a large enough effect, not every such curve was filed as active;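 note: kinase came from lysate of stimulated human HepG2 cells; signal reports phosphorylation of biotinylated GST-cJun 1-79 at Ser73 with 10 µM ATP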); settings: JNK3 lysate, c-Jun phosphorylation; series mostly up to 57.1 µM
Outline: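 Biotinylated GST-cJun(1-79) served as substrate for JNK3 in HepG2 lysates stimulated with IL-1beta and TNF-alpha. ATP was 10 uM final, pH 7.6. Ser73 phosphorylation was quantified by AlphaScreen (680 nm excitation).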

[9] = molecular target: Dual specificity protein kinase CLK4 (Homo sapiens) (UniProt Q9HAZ1); test: qHTS Assay for Inhibitors of CDC-like Kinase 4 (Kinase-Glo Assay) (AID 1770); settings: recombinant Clk4, Kinase-Glo ATP depletion luminescence; series mostly up to 66.7 µM; note: nearly all actives have a fitted effect of over 65% in size
Outline: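 Readout: Kinase-Glo luminescence from ATP left after a 4.5 h room-temperature reaction of 25 nM Clk4 with 100 uM RS peptide and 1 uM ATP (final). Buffer: 25 mM Tris pH 7.5, 10 mM MgCl2.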

[10] = molecular target: Dual specificity protein kinase CLK4 (Homo sapiens) (UniProt Q9HAZ1); test: qHTS Assay for Inhibitors of CDC-like Kinase 4 (ADP-Glo Assay) (AID 1771); settings: recombinant CLK4, ADP-Glo luminescence; series mostly up to 80 µM; note: nearly all actives have a fitted effect of over 70% in size
Outline: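 25 nM Clk4, 100 uM RS peptide, 1 uM ATP (final); 2 mM MgCl2, 0.5 mM EGTA, 2.5 mM DTT, 0.01% Triton X-100; 1 hr RT. ADP-Glo readout: ATP depletion 45 min, conversion/luciferase 30 min, luminescence.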

[11] = molecular target: Dual specificity protein kinase CLK4 (Homo sapiens) (UniProt Q9HAZ1); test: qHTS Assay for Inhibitors of CDC-like Kinase 4 (ADP-FP Assay) (AID 1795); settings: Transcreener ADP fluorescence polarization; series mostly up to 50 µM;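 note: recombinant human CLK4 phosphorylating RS repeat peptide at 1 µM ATP; nearly all actives have a fitted effect of over 60% in size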
Outline: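 FP readout: Orange Transcreener ADP2 tracer (4 nM) plus ADP antibody, read after 30 min at room temperature. Kinase step: 6.25 nM Clk4, 100 uM RS peptide, 1 uM ATP, pH 7.5, 1 h.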

[12] = molecular target: Ubiquitin carboxyl-terminal hydrolase 1 (Homo sapiens) (UniProt O94782); test: Inhibitors of USP1/UAF1: Pilot qHTS (AID 504865); settings: purified USP1/UAF1, Ub-rhodamine cleavage fluorescence; series mostly up to 54.9 µM;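 note: rhodamine fluorescence freed from ubiquitin-rhodamine substrate followed over time; top concentration of the series differs between compounds; nearly all actives have a fitted effect of over 35% in size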
Outline: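 1nM USP1/UAF1 + cpd, 15 min RT; start w/ Ub-Rho 150nM final; kinetic FL 480/540 nm, 6 reads q60 s. Buffer 50mM HEPES pH 7.8, 0.5mM EDTA, 1mM TCEP, 0.01% Tween-20, 0.1 mg/ml BSA.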

[13] = Primary qHTS for small molecule stabilizers of the endoplasmic reticulum resident proteome: Secreted ER Calcium Modulated Protein (SERCaMP) assay (AID 1508630); settings: SH-SY5Y GLuc-SERCaMP (Gaussia luciferase released on ER calcium loss) secretion, thapsigargin, luminescence; series mostly up to 38.4 µM
Outline: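 The SH-SY5Y reporter protocol was run at 3 concentrations up to 38.3 uM (primary) or 11 concentrations (follow-up): 16 h compound, 100 nM thapsigargin for 4 h, then extracellular luciferase luminescence.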

[14] = molecular target: 3',5'-cyclic-AMP phosphodiesterase 4B (Homo sapiens) (UniProt Q07343); test: qHTS Assay for Inhibitors of PDE-IV (AID 607; active = well fitted activation curve with a large enough effect in the main read-out, with a control signal flat, not every such curve was filed as active); settings: HEK293 ACTOne CNG channel cells, membrane potential fluorescence; series mostly up to 22.9 µM
Outline: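 ACTOne HEK293 cells carry a modified cAMP-gated CNG channel and express endogenous PDE4; plated 1000 cells/well, compounds up to 22.9 uM final. Membrane-potential dye fluorescence (ex 535/em 590) was read; parental cells received 10 uM forskolin + 100 uM RO 20-1724.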

[15] = molecular target: Cytochrome P450 3A4 (Homo sapiens) (UniProt P08684); test: qHTS Assay for Inhibitors and Substrates of Cytochrome P450 3A4 (AID 884); settings: recombinant CYP3A4, Luciferin-PPXE luminescence; series mostly up to 57.1 µM; note: potency is the fitted concentration of half-maximal effect; nearly all actives have a fitted effect of over 50% in size
Outline: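 Luminescent readout of luciferin produced by CYP3A4 (20 nM) dealkylation of Luciferin-PPXE, 25 uM (its KM). NADPH-driven reaction ran 60 min at RT after 10 min compound preincubation; data scaled to 57 uM ketoconazole as 100% inhibition.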

[16] = molecular target: Cytochrome P450 3A4 (Homo sapiens) (UniProt P08684); test: qHTS Assay for Activators of Cytochrome P450 3A4 (AID 885); settings: recombinant CYP3A4, Luciferin-PPXE luminescence, 60 min; series mostly up to 57.1 µM; note: nearly all actives have a fitted effect of over 65% in size
Outline: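 CYP3A4 activity: Luciferin-PPXE O-dealkylation, 25uM substrate, 200mM KPO4, RT throughout. Read-out is luciferase luminescence; higher values reflect activation.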

Glucocorticoid receptor (Homo sapiens), sequence (P04150 whole entry, looked up, the tested form may be a part): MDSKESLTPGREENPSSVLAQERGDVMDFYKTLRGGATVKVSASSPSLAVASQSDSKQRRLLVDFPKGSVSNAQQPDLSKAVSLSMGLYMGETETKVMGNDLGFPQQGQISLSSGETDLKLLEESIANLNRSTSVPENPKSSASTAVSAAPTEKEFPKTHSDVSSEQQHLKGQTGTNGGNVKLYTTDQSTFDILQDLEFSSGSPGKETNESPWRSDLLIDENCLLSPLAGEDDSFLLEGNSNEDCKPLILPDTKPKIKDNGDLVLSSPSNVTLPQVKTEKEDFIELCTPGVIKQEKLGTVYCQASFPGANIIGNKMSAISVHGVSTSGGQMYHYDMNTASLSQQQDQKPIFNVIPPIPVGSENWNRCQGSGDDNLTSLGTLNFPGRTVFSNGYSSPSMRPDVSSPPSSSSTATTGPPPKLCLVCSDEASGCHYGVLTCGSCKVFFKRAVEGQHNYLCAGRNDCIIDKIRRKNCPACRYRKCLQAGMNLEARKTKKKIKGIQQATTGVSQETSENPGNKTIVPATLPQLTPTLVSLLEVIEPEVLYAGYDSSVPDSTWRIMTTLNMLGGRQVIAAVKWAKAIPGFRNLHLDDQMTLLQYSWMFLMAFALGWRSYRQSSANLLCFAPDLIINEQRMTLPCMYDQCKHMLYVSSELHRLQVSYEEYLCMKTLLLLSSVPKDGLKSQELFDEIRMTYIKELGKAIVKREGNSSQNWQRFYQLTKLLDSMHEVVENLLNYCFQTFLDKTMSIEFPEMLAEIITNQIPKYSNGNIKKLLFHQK
3',5'-cyclic-AMP phosphodiesterase 4B (Homo sapiens), sequence (Q07343 whole entry, looked up): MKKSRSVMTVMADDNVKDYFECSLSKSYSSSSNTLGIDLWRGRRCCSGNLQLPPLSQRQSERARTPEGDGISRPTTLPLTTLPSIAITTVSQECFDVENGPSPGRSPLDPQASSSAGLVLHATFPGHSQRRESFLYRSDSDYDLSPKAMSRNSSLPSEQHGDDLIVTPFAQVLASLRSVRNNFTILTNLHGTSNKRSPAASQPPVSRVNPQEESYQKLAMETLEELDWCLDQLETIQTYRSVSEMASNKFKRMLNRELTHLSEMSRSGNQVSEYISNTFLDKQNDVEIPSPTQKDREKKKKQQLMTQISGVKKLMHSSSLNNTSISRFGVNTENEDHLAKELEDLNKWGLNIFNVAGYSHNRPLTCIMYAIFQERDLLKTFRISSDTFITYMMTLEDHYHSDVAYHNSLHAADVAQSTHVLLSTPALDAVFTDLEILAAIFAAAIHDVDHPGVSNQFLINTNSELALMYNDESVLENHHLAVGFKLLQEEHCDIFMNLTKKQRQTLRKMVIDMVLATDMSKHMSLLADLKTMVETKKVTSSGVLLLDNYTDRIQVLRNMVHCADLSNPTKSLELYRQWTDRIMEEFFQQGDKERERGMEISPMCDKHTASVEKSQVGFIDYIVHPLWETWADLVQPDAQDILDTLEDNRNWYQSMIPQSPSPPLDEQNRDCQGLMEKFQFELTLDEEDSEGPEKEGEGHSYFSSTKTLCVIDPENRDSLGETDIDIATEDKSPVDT
Ubiquitin carboxyl-terminal hydrolase 1 (Homo sapiens), sequence (O94782 whole entry, looked up): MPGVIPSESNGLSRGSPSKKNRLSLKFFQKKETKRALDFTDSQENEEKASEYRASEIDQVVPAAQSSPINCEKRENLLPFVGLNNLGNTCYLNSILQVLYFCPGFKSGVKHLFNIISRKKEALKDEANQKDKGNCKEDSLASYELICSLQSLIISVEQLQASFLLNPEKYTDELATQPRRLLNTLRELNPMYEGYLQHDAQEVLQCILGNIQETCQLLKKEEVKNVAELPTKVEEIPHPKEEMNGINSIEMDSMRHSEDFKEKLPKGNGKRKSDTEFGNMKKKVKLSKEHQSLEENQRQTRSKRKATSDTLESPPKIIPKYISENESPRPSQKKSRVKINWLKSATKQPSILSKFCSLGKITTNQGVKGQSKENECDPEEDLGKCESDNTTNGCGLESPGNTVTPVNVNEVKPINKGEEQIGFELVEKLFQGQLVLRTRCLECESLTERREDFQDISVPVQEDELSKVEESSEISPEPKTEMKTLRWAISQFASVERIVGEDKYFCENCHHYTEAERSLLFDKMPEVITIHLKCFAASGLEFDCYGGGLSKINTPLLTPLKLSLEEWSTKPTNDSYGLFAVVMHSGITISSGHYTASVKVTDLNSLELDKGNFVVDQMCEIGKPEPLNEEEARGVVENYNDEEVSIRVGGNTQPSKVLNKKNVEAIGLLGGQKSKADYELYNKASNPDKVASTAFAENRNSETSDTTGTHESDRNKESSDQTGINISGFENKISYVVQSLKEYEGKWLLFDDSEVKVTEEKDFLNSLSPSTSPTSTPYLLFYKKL
Cytochrome P450 1A2 (Homo sapiens), sequence (P05177 whole entry, looked up): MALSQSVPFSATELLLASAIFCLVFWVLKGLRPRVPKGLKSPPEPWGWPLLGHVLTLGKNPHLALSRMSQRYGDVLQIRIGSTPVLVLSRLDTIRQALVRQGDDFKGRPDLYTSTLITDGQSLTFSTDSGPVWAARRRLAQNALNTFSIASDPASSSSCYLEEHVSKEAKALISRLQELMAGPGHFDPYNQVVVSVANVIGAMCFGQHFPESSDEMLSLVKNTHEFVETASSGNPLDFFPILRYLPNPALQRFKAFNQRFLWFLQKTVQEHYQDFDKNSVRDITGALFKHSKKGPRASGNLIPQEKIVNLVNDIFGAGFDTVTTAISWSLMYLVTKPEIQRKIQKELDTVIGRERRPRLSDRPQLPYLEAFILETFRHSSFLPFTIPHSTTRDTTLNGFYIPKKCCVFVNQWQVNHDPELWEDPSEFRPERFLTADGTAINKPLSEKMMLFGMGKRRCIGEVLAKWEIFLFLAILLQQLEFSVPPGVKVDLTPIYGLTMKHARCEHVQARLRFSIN
Dual specificity protein kinase CLK4 (Homo sapiens), sequence (Q9HAZ1 whole entry, looked up): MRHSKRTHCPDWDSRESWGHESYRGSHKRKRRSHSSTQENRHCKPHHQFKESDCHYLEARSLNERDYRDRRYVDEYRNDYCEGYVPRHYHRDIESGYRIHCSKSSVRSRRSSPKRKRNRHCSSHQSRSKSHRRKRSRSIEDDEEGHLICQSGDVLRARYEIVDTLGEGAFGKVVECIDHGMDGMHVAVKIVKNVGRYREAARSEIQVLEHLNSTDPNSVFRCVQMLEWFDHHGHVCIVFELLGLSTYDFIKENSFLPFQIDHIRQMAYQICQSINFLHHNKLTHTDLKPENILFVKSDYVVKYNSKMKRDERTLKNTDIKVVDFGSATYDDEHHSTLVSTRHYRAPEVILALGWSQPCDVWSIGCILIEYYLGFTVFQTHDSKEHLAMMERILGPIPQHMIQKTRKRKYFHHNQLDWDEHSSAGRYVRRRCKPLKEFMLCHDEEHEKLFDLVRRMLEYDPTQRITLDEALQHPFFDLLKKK
Cytochrome P450 3A4 (Homo sapiens), sequence (P08684 whole entry, looked up): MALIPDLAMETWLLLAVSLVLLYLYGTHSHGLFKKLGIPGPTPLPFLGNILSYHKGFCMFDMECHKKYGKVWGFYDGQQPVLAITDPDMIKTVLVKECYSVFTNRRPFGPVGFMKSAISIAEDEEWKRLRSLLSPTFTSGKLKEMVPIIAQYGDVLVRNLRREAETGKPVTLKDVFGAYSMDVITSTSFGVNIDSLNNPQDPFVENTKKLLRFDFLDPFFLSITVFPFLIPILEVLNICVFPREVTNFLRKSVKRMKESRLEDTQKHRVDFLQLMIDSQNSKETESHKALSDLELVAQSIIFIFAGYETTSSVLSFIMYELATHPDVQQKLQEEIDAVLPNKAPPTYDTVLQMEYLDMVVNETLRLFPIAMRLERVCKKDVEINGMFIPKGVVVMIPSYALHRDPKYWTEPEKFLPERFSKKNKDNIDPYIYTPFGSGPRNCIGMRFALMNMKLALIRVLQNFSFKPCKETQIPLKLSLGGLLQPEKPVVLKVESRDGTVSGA
Lysosomal acid glucosylceramidase (Homo sapiens), sequence (P04062 whole entry, looked up): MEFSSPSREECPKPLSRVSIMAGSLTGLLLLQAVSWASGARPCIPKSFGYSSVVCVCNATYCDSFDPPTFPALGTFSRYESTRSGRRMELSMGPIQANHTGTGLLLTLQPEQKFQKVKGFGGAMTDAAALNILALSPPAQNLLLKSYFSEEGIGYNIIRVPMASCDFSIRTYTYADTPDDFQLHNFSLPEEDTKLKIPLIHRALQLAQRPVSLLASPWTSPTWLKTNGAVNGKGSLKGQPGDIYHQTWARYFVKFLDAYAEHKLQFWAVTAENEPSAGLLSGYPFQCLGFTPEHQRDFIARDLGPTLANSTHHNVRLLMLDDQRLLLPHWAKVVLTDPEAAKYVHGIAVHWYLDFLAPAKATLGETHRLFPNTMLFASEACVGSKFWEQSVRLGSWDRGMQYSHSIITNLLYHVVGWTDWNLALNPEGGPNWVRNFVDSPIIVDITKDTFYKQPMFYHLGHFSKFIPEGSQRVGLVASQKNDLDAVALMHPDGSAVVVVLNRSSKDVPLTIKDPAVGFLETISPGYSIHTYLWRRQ

Compound	Potency [1] [µM]	activity change, negative = inhibition [2] [%]	Potency [3]	activity change, negative = inhibition [4] [%]	activity, negative = inhibition [5] [%]	Potency [6] [µM]	Potency [7] [µM]	Potency [8]	Potency [9]	Potency [10]	Potency [11]	Potency [12]	outcome [13]	Potency [14]	Potency [15]	Potency [16]
CCNc1ncc2nc(-c3ccccc3)c(=O)n(C)c2n1	> 11.4	-13.4	0.398 µM (active)	-7.59	-9.07	> 9.22	> 46	inactive	inactive	inactive	inactive	inactive	inactive			
COc1ccc(-n2c(=O)c(CCc3ccccc3)nc3cncnc32)cc1	> 11.4	-15.2	25.1 µM (active)	-3.92	-3.17	> 9.22	> 46	inactive	inactive	inactive	inactive	inactive	inactive			
COCCn1c(=O)c(-c2cccc(C#N)c2)nc2cnc(N3CCOCC3)nc21	> 11.4	-16.2	10 µM (active)	-8.26	3.4	> 9.22	> 46	inactive	inactive	inactive	inactive	inactive	inactive	inactive		
O=c1c(CCc2ccccc2)nc2cnc(N3CCOCC3)nc2n1CCc1ccccc1	> 11.4	0.172	25.1 µM (active)	6.88	-4.94	> 9.22	> 46	inactive	inactive	inactive	inactive	inactive	inactive			
Cc1cccc(CNc2ncncc2-c2ccc(C(=O)N(C)C)cc2)c1	> 11.4	-19	15.8 µM (active)	11.4	1.97	> 46	> 46	inactive	inactive	inactive	inactive	inactive	inactive	inactive	0.631 µM (active)	inactive
CNc1ncncc1-c1ccccc1C(F)(F)F	> 11.4	2.43	inactive	11.4	22.6	> 46	> 46	inactive	inactive	inactive	inactive	inactive	inactive	inactive	0.794 µM (active)	inactive
COc1ccc(Nc2ncc3nc(-c4cccs4)c(=O)n(Cc4cccc(OC)c4)c3n2)cc1	> 11.4	-12.3	inactive	-11.6	-8.74	> 9.22	> 46	inactive	inactive	inactive	inactive	inactive	inactive	inactive		
COc1cccc(Cn2c(=O)c(CCc3ccccc3)nc3cncnc32)c1	> 11.4	-12.1	12.6 µM (active)	-7.87	-9.09	> 9.22	> 46	inactive	inactive	inactive	inactive	inactive	inactive	inactive	2.51 µM (active)	inactive
O=c1c(-c2ccccc2)nc2cncnc2n1-c1ccccc1	> 11.4	-10.5	5.01 µM (active)	2.09	0.883	> 9.22	> 46	inactive	inactive	inactive	inactive	inactive	inactive			
c1cc(NC2CC2)nc(-c2ccoc2)n1	> 11.4	-10.4	0.251 µM (active)	-10.6	14.4	> 46	> 46	inactive	inactive	inactive	inactive	inactive	inactive	inactive	5.01 µM (active)	inactive
CCNc1ncc2nc(-c3cn(C)c4ccccc34)c(=O)n(C[C@H]3CCCO3)c2n1	> 11.4	-16.7	10 µM (active)	16.3	9.05	> 9.22	> 46	inactive	inactive	inactive	inactive	inactive	inactive			
COc1ccccc1CNc1ccnc(-c2ccc(C(=O)N(C)C)cc2)n1	> 11.4	-10.9	12.6 µM (active)	4.15	-1.46	> 46	> 46	inactive	inactive	inactive	inactive	inactive	inactive	inactive		inactive
